# Cycloheximide cs – affects cycloheximide protein synthesis inhibition readout, counter-screen; max response, %; 300,000 compounds, 12% hits; cell reporter, cycloheximide protein synthesis inhibition counterscreen; in the data active = max response mostly above about 13%, no sharp cut-off; inactive = mostly below about 14%; also: read at 38.3 µM for the half of the compounds with a filed dose; 0% is about no effect
# FMDV antiviral – antivirals against foot and mouth disease virus | FMDV antiviral cell-based qHTS | Potency, µM (highest dose often 57.9 µM), for inactives: at the highest dose activity change, negative = inhibition, actives largely listed as inhibitors | 410,000 compounds, 1.2% hits; calls by dose curve; tested in HEK293T cells; also: read-out not given here; potency is read from the fitted curve at half-maximal effect; % is scaled to controls: 0 for no effect and ±100 for the full control effect; nearly all actives have a fitted effect of over 45% in size
# Shiga toxin inh – Shiga toxin inhibition; Vero cells, Shiga toxin protein synthesis inhibition reporter; inhibition, % at 38.7 µM; 290,000 compounds, 9.2% hits; AID 2315; in the data active = inhibition mostly above about 28%, no sharp cut-off; inactive = mostly below about 43%; also: 0% is about no effect
# MARV entry inh – blocks Marburg virus binding to or entry into cells; Marburg virus pseudotyped entry inhibition, cell reporter; Potency, µM (doses to about 37.8 µM), for the others: at the highest dose activity change, negative = inhibition, usual class: inhibitors; 300,000 compounds, 1.8% hits; AID 540276; calls by dose curve; tested in HEK293 cells; also: potency is read from the fitted curve at half-maximal effect; % is scaled to controls: 0 for no effect and ±100 for the full control effect
# LASV entry inh – inhibitors of Lassa virus binding or cell entry. Lassa virus pseudotype entry inhibition, cell reporter. Potency, µM (doses to about 37.9 µM), for inactives: top-dose activity change, negative = inhibition, most hits filed as inhibitors. 300,000 compounds, 1.2% hits; calls by dose curve; tested in HEK293 cells; also: potency is read from the fitted curve at half-maximal effect; % is scaled to controls: 0 for no effect and ±100 for the full control effect; nearly all actives have a fitted effect of over 50% in size
# HCV inh – inhibitors of hepatitis C virus infection; Huh7.5.1 HCVcc-Cre infection, luciferase reporter, 44 h; Potency, µM (titrated, usually from 41.8 µM), inactives show at the top dose activity change, negative = inhibition, most hits filed as inhibitors; 340,000 compounds, 3.4% hits; active = well fitted inhibition curve with a large enough effect; inconclusive = small, poorly fitted or top-dose-only effect, or another doubt; inactive = no such curve, though single readings can be large or run the other way; also: potency is read from the fitted curve at half-maximal effect; % is scaled to controls: 0 for no effect and ±100 for the full control effect
#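 HCVcc-Cre virus at an moi near 0.5 was added right after compound to cells cultured 4 h from seeding (1,000 cells/well). Luciferase activity was determined 44 h later, 15 min after substrate addition at RT.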
# Active calls of the source: *; ? = inconclusive; . = no result shown; + = active, no number; ! = not active in a repeat; [ ] = dose if it differs, or a comment. Shown are actives, neighbours in structure and some others; about 13% of the full set was active somewhere.
SMILES,Cycloheximide cs,FMDV antiviral,Shiga toxin inh,MARV entry inh,LASV entry inh,HCV inh
O=C(Cc1ccccc1)n1nc(-c2ccco2)nc1SCc1ccccc1,28*,40%,42,?,12%,5%
COc1ccccc1/C=C/C(=O)c1ccc(Cl)cc1,42*,-30%,83*,13%,4%,?
N=c1n(Cc2ccccc2)c2ccccc2n1CC(O)COc1ccccc1 (stereo not given),-8,?,-15,3.7µM*,?,14µM*
COc1cc(CNc2ccc3[nH]c(=O)[nH]c3c2)ccc1OCc1ccccc1C,22,?,27,-22%,-11%,-38%
COC(=O)C(C)(N)Cc1ccc(O)cc1 (stereo not given),.,-17%,.,2.8µM*!,?,?
Cc1cccc(NCc2nc3ccccc3n2C)c1,34,.,85,15%,?,9%
CSc1ccccc1OCc1cc(C(=O)NCCC2CCCCO2)no1 (stereo not given),33*,12%,45*,2%,4%,-29%
O=Nc1ccc(O)c2ncccc12,56*,?,44*,.,.,?
COc1cc(NC(=O)CSc2nc(-c3cccs3)cc(C(F)(F)F)n2)cc(OC)c1OC,.,?,.,?,-21%[46.1 µM],.
C=CCN(CC=C)Cc1cc(=O)oc2cc(C)ccc12,.,2%,.,?,.,.
CCOc1ccccc1NC(=O)N1CCC(n2nnc3cc(C)ccc32)CC1,-5,-29%,-11,?,2%,-24%
O=C(Cc1ccccc1)Nc1ccc2oc(-c3ccncc3)nc2c1,15,-6%,33,-7%,-1%,-17%
CN(C)c1ccnc2sc(C(=O)NCc3ccccc3)c(N)c12,21,.,56,11%,?,13µM*
Cc1cc(C(=O)Nc2sc3c(c2C#N)CCCCC3)cs1,29*,19%,60*,?,-26%,?
CCCN1C2CCCC1CC(NC(=O)Nc1ccc(C(C)C)cc1)C2 (stereo not given),-3,-6%,-3,?,?,?
Cc1ccc2oc(-c3ccco3)cc(=O)c2c1,39*,0%,71*,-2%[46.1 µM],-30%,?
CCc1onc(C)c1C(=O)Nc1ccc(N2CCOCC2)cc1,.,11%,.,.,.,1%
COC(=O)CSc1ncnc2c1sc1nc3c(cc12)COC(C)(C)C3,6,?,-3,8%[46.1 µM],.,8%
Cc1c2oc3c(C)ccc(C(=O)N[C@@H]4C(=O)N[C@H](C(C)C)C(=O)N5CCC[C@H]5C(=O)N(C)CC(=O)N(C)[C@@H](C(C)C)C(=O)O[C@@H]4C)c3nc-2c(C(=O)N[C@@H]2C(=O)N[C@H](C(C)C)C(=O)N3CCC[C@H]3C(=O)N(C)CC(=O)N(C)[C@@H](C(C)C)C(=O)O[C@@H]2C)c(N)c1=O,1,.,-6,.,.,.
Cc1cc(C)nc(SCC(=O)Nc2ccc(Br)cn2)n1,-2,-18%,-13,-7%,5%,?
Cn1c(=O)c(C(=O)Nc2ccccc2S(N)(=O)=O)c(O)c2ccccc21,13*,18%,22,.,.,8%
C/C(=N\NC(=S)NCc1ccccc1)c1ccc2ccccc2c1,-2,-6%,11,?,2.3µM*,?
CCC(=O)NC(c1ccc(C)cc1)c1ccc2cccnc2c1O (stereo not given),13,3%,2,3.2µM*,11µM*,?
O=C(Nc1ccc(Cn2cccn2)cc1)c1ccc(COc2cccc(Br)c2)cc1,19*,-21%,22,0.56µM*,5.6µM*,10µM*
C[C@@H]([C@H](O)c1ccccc1)N(C)C,.,-3%,.,.,.,.
SMILES,Cycloheximide cs,FMDV antiviral,Shiga toxin inh,MARV entry inh,LASV entry inh,HCV inh
S=C1N(c2ccccc2)C(c2ccccc2)N2CCCN12 (stereo not given),9,-11%,7,-1%,18µM*,10%
CCCCOC(=O)c1ccc(NC(=S)NC(=O)c2c(Cl)cnn2CC)cc1,6,-1%,35,1%[46.1 µM],-2%,-2%
COc1ccc2sc(C)nc2c1NC(C)=O,1,-14%,-4,-2%[46.1 µM],2%,-4%
COc1ccc(/C=C/C(=O)OCC(=O)N2CC(=O)Nc3ccccc32)cc1,-1,0%,-17,-25%,-10%,-4%
COc1ccc(C2CC(c3ccccc3)=NN2C(=O)COC(=O)c2cccc(O)c2)cc1 (stereo not given),.,-4%,.,?,-21%[46.1 µM],?
COc1cccc(/C=C/c2ccc3cccc(O)c3n2)c1,47*,-24%,121*,?,?,?
Cc1ccc(CN2CCSc3ccc(C(=O)NCc4ccc(OC(C)C)cc4)cc32)cc1,.,7%,.,-12%[46.1 µM],.,.
CCC1COCCS(=O)(=O)N1Cc1ccccc1F (stereo not given),-1,-2%,-7,.,.,6%
CC(=O)c1ccc(NC(=O)CC(NCCC2=CCCCC2)C(=O)O)cc1 (stereo not given),-2,0%,-6,?,16%,-3%
CCN1CCN(Cc2ccc(NC(=O)c3ccc(C)c(NC(=O)c4cc(-c5ccc(Br)cc5)n[nH]4)c3)cc2C(F)(F)F)CC1,-2,-30%,-3,.,.,?
Cc1ccc(Cn2cccc(C(=O)Nc3cc([N+](=O)[O-])ccc3C)c2=O)cc1,.,-29%,.,.,15%[46.1 µM],.
COC(=O)c1cn(C(=O)c2ccccc2Cl)c2ccccc12,-1,-23%,2,?,?,?
CCOC(=O)c1c(CSc2nc(C)cc(C)c2C#N)n(C)c2cc(Br)c(OC(C)=O)cc12,-1,?,-10,-3%,?,?
CCOc1nc(C)ccc1-c1noc(CC)n1,-3,21%,-2,20%,0%,-8%
CCN1CCN(c2cc(C)c3cc(NC(=O)c4cccc(OC)c4)ccc3n2)CC1,31*,28%,39*,.,.,?
O=C(NCc1ccc2c(c1)OCO2)Nc1cccc(Cl)c1,41*,59%,57*,.,.,-24%
COc1ccccc1C(=O)Nc1cccc(SC)c1,33*,67%,66*,22%,0%,2%
CC(Sc1nc(-c2ccc(F)cc2)cs1)C(=O)N1c2ccccc2CC1C (stereo not given),0,?,17,?,?,22µM*
O=C(c1ccccc1)c1ccc(COC(=O)c2cnccn2)cc1,-1,1%,-5,?,14%,-1%
Cc1ccc(C(C)(C)NC(=O)C2CCC(=O)N(C3CCCCCC3)C2)cc1 (stereo not given),42*,28%,86*,11%[46.1 µM],8%[46.1 µM],8%
CC(=NCc1cccc(Cl)c1)c1nc(-c2ccco2)oc1O,23*,-9%,49*,14%,0%,-14%
C/C(=N\NC(=O)c1ccccc1O)C1CC1,19,24%,66*,-5%[46.1 µM],-28%[46.1 µM],-1%
Cc1cc(C)n(-c2nnc3n2N=C(c2c[nH]c4ccccc24)CS3)n1,0,?,-2,?,?,?
O=C(NC(=S)Nc1ccc(CN2CCOCC2)cc1)c1cc2ccccc2o1,6,9%,20,.,.,-9%
Cc1cc(=O)[nH]c(N/N=C/c2cccc(Br)c2)n1,15*,3%,.,-5%[46.1 µM],?,-1%
Cc1cc(C)c(C(=O)COC(=O)Cn2c(C)csc2=O)cc1C,24*,36%,44*,-1%,3%,.
